Legend:
Assay in all cases: pooled miR-30 sensor sort-seq; sequence = guide strand
Details in all cases: shRNA
[1] = target: TAC4
[2] = target: TACR1
[3] = target: TAAR8
[4] = target: TAF3
[5] = target: TAS1R2
[6] = target: TC2N
[7] = target: TDRD7
[8] = target: TEAD3
[9] = target: TDRKH
[10] = target: TCTN3
[11] = target: TDRD10
Further: reference of the scale not given here.

**Q.** TCATCCTCTCTGCCTTCTGTGA was tested. Which sensor-assay potency score (higher = more potent) [1] did it give?
**A.** -1.57

**Q.** How did the sensor-assay potency score (higher = more potent) [1] turn out when TTCCTCTCCACCATCACCTGCC was run?
**A.** 0.531

**Q.** For TAGTTCGTCACTGTCCTCATTC, which sensor-assay potency score (higher = more potent) [2] is on record?
**A.** -0.77

**Q.** With TTCTCATAAATCTTGTTCGGAT as the sequence, how does the sensor-assay potency score (higher = more potent) [2] read?
**A.** -0.905

**Q.** Which sensor-assay potency score (higher = more potent) [1] does the source give for TTTTTTTCTCCTTGGCTGGATC here?
**A.** -1.14

**Q.** For TCAGTAACCACAATGTACCTGT, which sensor-assay potency score (higher = more potent) [3] is on record?
**A.** 0.327

**Q.** TAGGTGAAGTTCACCACTGTAT was tested. Which sensor-assay potency score (higher = more potent) [2] did it give?
**A.** -0.204

**Q.** Which sensor-assay potency score (higher = more potent) [2] does the source give for TTTCTCATAAATCTTGTTCGGA here?
**A.** 0.392

**Q.** For TTCAGCTTCAGGACTATCCAGT, which sensor-assay potency score (higher = more potent) [4] is on record?
**A.** -0.217

**Q.** Which sensor-assay potency score (higher = more potent) [2] does the source give for TGACTTTGTACACACTGCCCTG here?
**A.** -1.2

**Q.** With TCGATCATGCACACGACTCTGC as the sequence, how does the sensor-assay potency score (higher = more potent) [2] read?
**A.** 0.106

**Q.** TTCGTCACTGTCCTCATTCTTT was tested. Which sensor-assay potency score (higher = more potent) [2] did it give?
**A.** -0.603

**Q.** With TCTGTGAACAGGCTTCTCTTGC as the sequence, how does the sensor-assay potency score (higher = more potent) [1] read?
**A.** -0.505

**Q.** For TCTCTGCCTTTTTTTCTCCTTG, which sensor-assay potency score (higher = more potent) [1] is on record?
**A.** -0.948

**Q.** TAAACTTGTAGGGATCTGCCTC was tested. Which sensor-assay potency score (higher = more potent) [4] did it give?
**A.** 0.187

**Q.** Which sensor-assay potency score (higher = more potent) [1] does the source give for TGCAGCTGGAGCTGAATGCTGG here?
**A.** -1.1

**Q.** TTATAGCTTGTTGTTTAGCTAT was tested. Which sensor-assay potency score (higher = more potent) [3] did it give?
**A.** -0.98

**Q.** Which sensor-assay potency score (higher = more potent) [4] does the source give for TAACACAACATCTAGCGTGTCC here?
**A.** 0.323

**Q.** Which sensor-assay potency score (higher = more potent) [4] does the source give for TATCTTTATCTTTCTTGCCTTT here?
**A.** -0.809

**Q.** With TTCTTGAGAAGACACAATGGGT as the sequence, how does the sensor-assay potency score (higher = more potent) [4] read?
**A.** -1.17

**Q.** For TATGCTTTTTTTCTCCTTGGCT, which sensor-assay potency score (higher = more potent) [1] is on record?
**A.** -0.257

**Q.** For TATAAGAAAAATCTTACTGTAA, which sensor-assay potency score (higher = more potent) [3] is on record?
**A.** -0.203

**Q.** With TGCTTCAGTGCTGAGTGTCTGT as the sequence, how does the sensor-assay potency score (higher = more potent) [1] read?
**A.** -0.405

**Q.** For TTCTTGTTCGCACACTTGGGGC, which sensor-assay potency score (higher = more potent) [4] is on record?
**A.** -1.41

**Q.** For TTGAGTAGTAGCCCTGGGGGAA, which sensor-assay potency score (higher = more potent) [2] is on record?
**A.** -0.65

**Q.** With TTTAGCTATAAGAAAAATCTTA as the sequence, how does the sensor-assay potency score (higher = more potent) [3] read?
**A.** -0.583

**Q.** For TGCTTTTTTTCTCCTTGGCTGG, which sensor-assay potency score (higher = more potent) [1] is on record?
**A.** -1.36

**Q.** With TATAGCTTGTTGTTTAGCTATA as the sequence, how does the sensor-assay potency score (higher = more potent) [3] read?
**A.** -1.63

**Q.** How did the sensor-assay potency score (higher = more potent) [2] turn out when TAGATCAGCACAGTCACACAGA was run?
**A.** -0.182

**Q.** With TAGAACAGGCCGTAGTACCATT as the sequence, how does the sensor-assay potency score (higher = more potent) [2] read?
**A.** -1.05

**Q.** Which sensor-assay potency score (higher = more potent) [4] does the source give for AATAACACAACATCTAGCGTGT here?
**A.** 0.896

**Q.** TTTATCTGCTACCACAGCCTTT was tested. Which sensor-assay potency score (higher = more potent) [4] did it give?
**A.** -0.868

**Q.** Which sensor-assay potency score (higher = more potent) [1] does the source give for TTCTGTGAACAGGCTTCTCTTG here?
**A.** -0.693

**Q.** How did the sensor-assay potency score (higher = more potent) [3] turn out when TAGCCTTTAAAACATCTCCACT was run?
**A.** -0.818

**Q.** With TAGAAGGTCATGCTGAGGGTGA as the sequence, how does the sensor-assay potency score (higher = more potent) [5] read?
**A.** -0.126

**Q.** How did the sensor-assay potency score (higher = more potent) [6] turn out when TTAAATCACAAACCGATCCATA was run?
**A.** -0.989

**Q.** With TATCGTACAGAACAACAAGTGG as the sequence, how does the sensor-assay potency score (higher = more potent) [7] read?
**A.** -0.96

**Q.** For TTTCTCGTCCGAGTCTTCCCCG, which sensor-assay potency score (higher = more potent) [8] is on record?
**A.** -0.491

**Q.** How did the sensor-assay potency score (higher = more potent) [8] turn out when TATAGCGTGCAATCAACTCATT was run?
**A.** -1.09

**Q.** TTAGTTACTTTGACATTTGTGT was tested. Which sensor-assay potency score (higher = more potent) [7] did it give?
**A.** 0.2

**Q.** For TTTCCTTTGTCTCTTAACGGTG, which sensor-assay potency score (higher = more potent) [7] is on record?
**A.** -1.32

**Q.** With TTGATAGTAGTAATGTCCCTTC as the sequence, how does the sensor-assay potency score (higher = more potent) [9] read?
**A.** -0.374

**Q.** For TTTATAGCTGAAATGCTGCAGT, which sensor-assay potency score (higher = more potent) [10] is on record?
**A.** 0.223

**Q.** For TTCCTCCTTAGAAATATCCAGT, which sensor-assay potency score (higher = more potent) [11] is on record?
**A.** -0.848

**Q.** How did the sensor-assay potency score (higher = more potent) [9] turn out when TTTTCTTCTATGTCTTCAGGAA was run?
**A.** 0.0327

**Q.** For TTGGTCTCAGTGAGCAACGTGC, which sensor-assay potency score (higher = more potent) [9] is on record?
**A.** -0.522

**Q.** For TAAATTATCACTCATTTCCTTA, which sensor-assay potency score (higher = more potent) [7] is on record?
**A.** -0.487

**Q.** With TTTGTGGACATCAAGAGGGTTG as the sequence, how does the sensor-assay potency score (higher = more potent) [11] read?
**A.** -0.333

**Q.** With TTGTAGGTAAAGGTGCTGCTAC as the sequence, how does the sensor-assay potency score (higher = more potent) [9] read?
**A.** -0.223

**Q.** How did the sensor-assay potency score (higher = more potent) [10] turn out when TTGAAGTGAATGATTCGCCTCC was run?
**A.** 0.789

**Q.** With ATAGTCAACATAGCATACCTTT as the sequence, how does the sensor-assay potency score (higher = more potent) [7] read?
**A.** -1.08

**Q.** Which sensor-assay potency score (higher = more potent) [11] does the source give for AAGTCGTCGCTGTCTAGGCTGC here?
**A.** -0.771

**Q.** How did the sensor-assay potency score (higher = more potent) [7] turn out when TAGATTGTGGAAGATCTGCTAA was run?
**A.** -0.00415

**Q.** How did the sensor-assay potency score (higher = more potent) [11] turn out when TTCTCCATTATCCAGAATCTGT was run?
**A.** -1.03

**Q.** With TTTAGGATGTGCAACGCCGAGT as the sequence, how does the sensor-assay potency score (higher = more potent) [11] read?
**A.** -0.733

**Q.** How did the sensor-assay potency score (higher = more potent) [7] turn out when TTAACCACAGCACTGCATCTGG was run?
**A.** -0.0871

**Q.** With TTCAATGACTGTCTGCACCAGT as the sequence, how does the sensor-assay potency score (higher = more potent) [7] read?
**A.** 0.309

**Q.** Which sensor-assay potency score (higher = more potent) [9] does the source give for TTTAATATTGGCTCCTTGCCGG here?
**A.** -0.28

**Q.** How did the sensor-assay potency score (higher = more potent) [9] turn out when TATAAGTAGATCTTTGGCCAAG was run?
**A.** -1.04

**Q.** How did the sensor-assay potency score (higher = more potent) [11] turn out when TTTGCTTGTATTCACGAACAGT was run?
**A.** -0.914

— the OligoGym collection
